Screening results (PubChem)
Most compounds without a hit are left out; they make up all but 2.9% or so of the library.
ABCB6 inh 2: ABCB6 transporter inhibitors, primary screen, K562-ABCB6 cells, flow cytometry, MLPCN library | K562-ABCB6 porphyrin accumulation, 1 h; hits give low values | ATP-binding cassette sub-family B member 6 (Homo sapiens), Q9NP58 | 360,000 compounds, 0.19% hits | fluorescence ratio to DMSO, % at 10 µM;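 active means fluorescence ratio to DMSO below 75%, the collection mean minus 3 SD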;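 further: signal is porphyrin accumulated inside mitochondria; lower ratio means ABCB6 inhibition with less porphyrin fluorescence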
Target sequence (Q9NP58 whole entry, looked up): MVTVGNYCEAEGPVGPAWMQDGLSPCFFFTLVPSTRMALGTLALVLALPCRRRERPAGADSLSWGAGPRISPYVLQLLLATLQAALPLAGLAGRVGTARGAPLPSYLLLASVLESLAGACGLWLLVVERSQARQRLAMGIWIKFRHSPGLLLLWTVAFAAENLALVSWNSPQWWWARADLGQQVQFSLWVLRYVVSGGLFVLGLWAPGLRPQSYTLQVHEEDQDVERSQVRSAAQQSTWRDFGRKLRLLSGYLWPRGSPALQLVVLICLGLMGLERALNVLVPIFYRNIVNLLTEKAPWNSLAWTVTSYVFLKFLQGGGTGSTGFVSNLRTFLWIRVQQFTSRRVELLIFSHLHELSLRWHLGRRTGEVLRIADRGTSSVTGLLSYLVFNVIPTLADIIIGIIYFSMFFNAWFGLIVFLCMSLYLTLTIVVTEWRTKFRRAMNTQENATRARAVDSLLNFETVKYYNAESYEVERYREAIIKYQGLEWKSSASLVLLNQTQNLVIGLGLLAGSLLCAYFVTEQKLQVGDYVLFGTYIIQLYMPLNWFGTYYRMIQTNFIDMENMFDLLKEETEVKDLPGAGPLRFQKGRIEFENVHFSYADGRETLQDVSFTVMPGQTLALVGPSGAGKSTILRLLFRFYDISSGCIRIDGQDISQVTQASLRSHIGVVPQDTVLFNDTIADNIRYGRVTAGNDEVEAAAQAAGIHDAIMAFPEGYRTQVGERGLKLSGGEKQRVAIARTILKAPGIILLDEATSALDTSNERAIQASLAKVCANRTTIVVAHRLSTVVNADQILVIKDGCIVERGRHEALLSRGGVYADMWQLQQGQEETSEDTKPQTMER
CRFR2-BP ag: agonists of CRF-BP/CRF-R2 complex, primary screen, cell-based, HEK293, calcium dye fluorescence, uHTS. AID 588473, 2011. activation, % at 13.2 µM. calcium dye fluorescence (FLIPR); percent of saturating CRF peptide response. 350,000 compounds, 0.46% hits. CRF-binding protein / CRF receptor 2 complex (human);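 active means activation of at least 50%, plus an integration ratio under a set limit after plate pattern correction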
MEKK2mut PB1 HTS: MEK5 binding signal on mutant MEKK2 PB1, primary screen, biochemical, multiplex bead flow cytometry, Alexa488-MEK5 | Alexa488-MEK5 binding to MEKK2 mutant | percent response, % at 10 µM | 290,000 compounds, 0.35% hits | AID 1530, 2009; in the data active means percent response above about 24%, passing the limit was not always enough
MEKK3 PB1 HTS: modulators of MEKK3-MEK5 PB1 binding, primary screen, biochemical, wildtype MEKK3, multiplex bead flow cytometry, Alexa488-MEK5. Mitogen-activated protein kinase kinase kinase 3 (Homo sapiens), Q99759. bead-based flow cytometry, Alexa488-MEK5 binding to MEKK3; actives lie on both sides; 0 = blocked by unlabeled MEK5, 100 = vehicle. binding response (% of control), % at 10 µM. 290,000 compounds, 1.4% hits;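 active means binding response more than 3 SD above or below the average of its plate-row segment, actives on both sides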;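 further: Alexa488 bead fluorescence after subtracting the streptavidin-only scavenger bead signal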
CRFR2-BP antag: antagonists of CRF-BP/CRF-R2 complex, primary screen, cell-based, HEK293, calcium dye fluorescence, uHTS | CRF-induced calcium fluorescence | inhibition, % at 11.8 µM | 350,000 compounds, 0.59% hits | AID 588475, 2011;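 active means inhibition of the ligand-induced calcium signal above about 50% at the single tested concentration, limit read from the data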
MEKK2wt PB1 HTS: modulators of MEK5 binding to wildtype MEKK2, primary screen, biochemical, multiplex bead flow cytometry, Alexa488-MEK5. Alexa488-MEK5 binding to MEKK2 WT; actives lie on both sides. Mitogen-activated protein kinase kinase kinase 2 (Homo sapiens), Q9Y2U5. 290,000 compounds, 1.1% hits. binding response (% of control), % at 10 µM; in the data active means binding response below about 67% or above about 130%
ABCB6 blocker 1: ABCB6 transporter inhibitors, confirmation, K562-ABCB6 cells, flow cytometry, cherry pick 1. ratio response (% of DMSO), % at 10 µM. shares compounds with ABCB6 inh 2. K562-ABCB6 porphyrin accumulation, 1 h; hits give low values. 700 tested, under 10 active. AID 602430, 2012;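 active means repeat-averaged ratio response below 75% of DMSO, the collection mean minus 3 SD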;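 further: median porphyrin fluorescence at 575 nm with 488 nm excitation from mitochondria; lower ratio means less porphyrin signal so ABCB6 inhibition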
Of the large screens only hits and unclear results are named; the others gave an inactive call (follow-up assays come after a bar, where shown).

Cc1ccc(-c2nc(N/N=C/c3ccccc3[N+](=O)[O-])c3ccccc3n2)cc1	ABCB6 inh 2 74 | ABCB6 blocker 1 inactive
CCOc1ccccc1N(C)C(=O)c1sc2ncn(CC(=O)N3CCCCC3C)c(=O)c2c1C (stereo not given)	none | ABCB6 blocker 1 inactive
CC(=O)c1ccc(NC(=O)[C@@H]2CCCN2C2=NS(=O)(=O)c3ccccc32)cc1	none (no result: MEKK2mut PB1 HTS, MEKK3 PB1 HTS, MEKK2wt PB1 HTS)
O=C(Nc1c2c(nn1-c1cccc(Cl)c1)CS(=O)(=O)C2)c1ccc2c(c1)OCO2	none
COc1ccc(NC(=O)CN2CCC(NC(=O)C3CCCCC3)CC2)cc1	ABCB6 inh 2 68 | ABCB6 blocker 1 inactive
CCOC(=O)C1CCN(Cc2ccc(F)c(Br)c2)CC1	ABCB6 inh 2 69.0 | ABCB6 blocker 1 inactive
COc1cccc(CNCCO)c1OCc1ccc(Cl)cc1	ABCB6 inh 2 74 | ABCB6 blocker 1 inactive
CCC(=O)Nc1ccc2c(c1)nc1n2CCSC1	ABCB6 inh 2 70 | ABCB6 blocker 1 inactive
CCOC(=O)N1CCC(N2Cc3cccc(C(=O)NCc4ccccn4)c3C2=O)CC1	ABCB6 inh 2 73 | ABCB6 blocker 1 inactive
CC(C)CNC(=O)C(=O)Nc1cc2c3c(c1)C(C)C(=O)N3CCC2 (stereo not given)	none
O=C(CN1c2cccc3cccc(c23)S1(=O)=O)NCc1ccccc1Cl	ABCB6 inh 2 74 (no result: MEKK2mut PB1 HTS, MEKK3 PB1 HTS, MEKK2wt PB1 HTS) | ABCB6 blocker 1 inactive
COc1ccc(-n2cc(CNCc3cccnc3)c(-c3cccc(F)c3)n2)cc1	none
CN1CCN(c2ccc(CNC(=O)c3ccc(-c4ccc(F)c(F)c4)c4ccoc34)cc2)CC1	none (no result: CRFR2-BP ag, MEKK2mut PB1 HTS, MEKK3 PB1 HTS, CRFR2-BP antag, MEKK2wt PB1 HTS)
CCOC(=O)C1CCN(C(=O)CCc2nnc3ccc(N4CCN(C)CC4)nn23)CC1	none | ABCB6 blocker 1 inactive
O=C(Cn1nnc(-c2ccc(F)cc2)n1)Nc1cccc(S(=O)(=O)N2CCCC2)c1	none (no result: MEKK2mut PB1 HTS, MEKK3 PB1 HTS, MEKK2wt PB1 HTS)
Cc1nc2c(C(=O)N3CCN(C)CC3)cnn2c(C)c1Cc1ccc(Cl)cc1	none | ABCB6 blocker 1 inactive
Cc1ccc(S(=O)(=O)N2CCN(C(=O)CN3CCOCC3)C2C(C)C)cc1 (stereo not given)	ABCB6 inh 2 59 | ABCB6 blocker 1 inactive
COc1cccc(CN(CC(=O)NCC2CCCO2)C(=O)CCC(=O)Nc2cc(C)on2)c1 (stereo not given)	ABCB6 inh 2 73 | ABCB6 blocker 1 inactive
Cc1ccc(S(=O)(=O)N(C)CC(=O)NCCCn2ccnc2)cc1	ABCB6 inh 2 61 | ABCB6 blocker 1 inactive
O=C(Nc1cccnc1)C1Cc2c(-c3cccc(F)c3)ccnc2O1 (stereo not given)	none (no result: CRFR2-BP ag, MEKK2mut PB1 HTS, MEKK3 PB1 HTS, CRFR2-BP antag, MEKK2wt PB1 HTS)
CCN(CC)C1=CC(=[N+]2CCCC2)CC(C)(C)C1	ABCB6 inh 2 67 | ABCB6 blocker 1 inactive
COc1ccc(-c2cc(NC=O)c3ncc(-c4ccc(OC)c(OC)c4)n3c2)cc1	none (no result: CRFR2-BP ag, MEKK2mut PB1 HTS, MEKK3 PB1 HTS, CRFR2-BP antag, MEKK2wt PB1 HTS)
Cc1cc(C(=O)NNC(=S)NCc2ccccc2)cs1	none
Cc1nc(SCC(=O)NCc2ccco2)c2c(C)c(C)sc2n1	none
CC(=O)Nc1cccc(-c2ccnc3c2CC(C(=O)Nc2cccnc2)O3)c1 (stereo not given)	none (no result: CRFR2-BP ag, MEKK2mut PB1 HTS, MEKK3 PB1 HTS, CRFR2-BP antag, MEKK2wt PB1 HTS) | ABCB6 blocker 1 inactive
COc1cccc(NC(=O)N(Cc2ccco2)C(C)c2cccs2)c1 (stereo not given)	ABCB6 inh 2 73 | ABCB6 blocker 1 inactive
COc1ccccc1CC(=O)N1CCN(S(=O)(=O)c2ccccc2)CC1	none
O=C(Oc1ccc(N(Cc2cccs2)C2=NS(=O)(=O)c3ccccc32)cc1)c1ccccc1	ABCB6 inh 2 66 | ABCB6 blocker 1 inactive
CCOc1ccc(NC(=O)Cn2nnc(C(=O)NCc3cccs3)c2N)cc1	none
CCc1nnc(NC(=O)CSc2nnc(Cc3ccccc3)n2-c2ccccc2)s1	none
O=C(Nc1cccc(Cl)c1Cl)C1CCN(C(=O)c2cccs2)CC1	none
CC(C)=CCc1c(O)ccc(C(=O)Cc2ccccc2)c1O	ABCB6 inh 2 64.0 | ABCB6 blocker 1 inactive
CCOCCn1c(N2CCN(c3ccc(OC)cc3)CC2)nc2c1c(=O)[nH]c(=O)n2C	ABCB6 inh 2 72 | ABCB6 blocker 1 inactive
CCNC(=O)N1CCCC(C(=O)c2ccc(C(F)(F)F)cc2)C1 (stereo not given)	none
N#Cc1c2n(c3c(=O)n(Cc4ccccc4)cnc13)CCCC2	ABCB6 inh 2 55 | ABCB6 blocker 1 inactive
Cc1[nH]n(-c2ccccc2)c(=O)c1C=Nc1ccc2[nH]c(=O)[nH]c2c1	none
CC(C)N1CCc2c(sc(NC(=O)CN3C(=O)c4ccccc4C3=O)c2C(N)=O)C1	none
COc1ccc(NC(=O)C2CCCN2S(=O)(=O)c2ccc(C)cc2)cc1 (stereo not given)	ABCB6 inh 2 45 | ABCB6 blocker 1 inactive
O=C(CSc1ccc(Br)cc1)NC1CCCCCC1	none (no result: MEKK2mut PB1 HTS, MEKK3 PB1 HTS, MEKK2wt PB1 HTS)
O=C1CCC(C(=O)N2CCN(c3cnccn3)CC2)CN1CCc1ccc(Cl)cc1 (stereo not given)	none
COc1ccc(NS(=O)(=O)c2cc(NC(=O)c3ccccn3)ccc2OC)cc1Br	none (no result: MEKK2mut PB1 HTS, MEKK3 PB1 HTS, MEKK2wt PB1 HTS)
CC(CNC(=O)c1ccc(C#N)cc1)NC(=O)c1ccc(C#N)cc1 (stereo not given)	ABCB6 inh 2 73 | ABCB6 blocker 1 inactive
N#Cc1ccc(CN2CCN(C(=O)CNC(=O)Cc3ccccc3)CC2)cc1	none (no result: MEKK2mut PB1 HTS, MEKK3 PB1 HTS, MEKK2wt PB1 HTS)
Cc1ccc(-c2c(C(=O)N/N=C/c3ccoc3)nnn2-c2nonc2N)cc1	none
COc1ccc2[nH]c3c(c2c1)CCN1C(=O)C(CC(=O)NCc2ccc(OC)c(OC)c2)C[C@H](C(=O)N2CCCCC2)[C@@]31CCc1ccccc1 (stereo not given in full)	none (no result: MEKK2mut PB1 HTS, MEKK3 PB1 HTS, MEKK2wt PB1 HTS)
CCN(CC)C(=O)CSc1nc(O)c(Cc2ccccc2)c(=O)n1-c1ccccc1	ABCB6 inh 2 57 | ABCB6 blocker 1 inactive
O=C(Nc1cccc(C(F)(F)F)c1)C1Cc2c(-c3ccccc3Oc3ccccc3)ccnc2O1 (stereo not given)	none (no result: CRFR2-BP ag, MEKK2mut PB1 HTS, MEKK3 PB1 HTS, CRFR2-BP antag, MEKK2wt PB1 HTS) | ABCB6 blocker 1 inactive
COc1cc2c(C(=O)N(C)c3ccc(F)cc3)cn(C)c(=O)c2cc1OC	ABCB6 inh 2 14 | ABCB6 blocker 1 inactive
Cc1onc(-c2ccccc2Cl)c1C(=O)NCC1CCCO1 (stereo not given)	ABCB6 inh 2 74 | ABCB6 blocker 1 inactive
Cc1ccccc1N(Cc1ccccc1F)S(C)(=O)=O	ABCB6 inh 2 63 | ABCB6 blocker 1 inactive
